# Data published in PubChem BioAssay (NCATS).
# “And” between values parts separate entries of the source, which are not always exact repeats. Identical values can stand only once. Results filed as inconclusive are left out. A call without a number means that no potency is given here. The source made the active and inactive calls. The call rests on the fitted dose curve; in most records, active means well fitted cell-killing curve with a large enough effect; inconclusive means small, poorly fitted or top-dose-only effect; inactive means no such curve, though single readings can be large or run the other way.
# Experiment: qHTS of pediatric cancer cell lines to identify multiple opportunities for drug repurposing: Primary screen for Saos-2 cells (AID 1347097); further: nearly all actives have a fitted effect of over 40% in size
# Conditions: Saos-2 viability, CellTiter-Glo ATP luminescence, 48 h; series mostly up to 46 µM
# Text: Drug repurposing or repositioning has been offered as a strategy for drug development in oncology programs. This approach has special potential for childhood cancers and other rare or orphan diseases, where the expected return on new drug development has been a disincentive to pharmaceuticals. […] In this project we exploit the poly-pharmacology of drugs to discover new indications via phenotypic screening of a panel of 19 well-characterized cell lines derived from solid tumors seen in children and adolescents. The goal is to identify approved drugs with previously unrecognized anticancer properties that has the potential to reveal new mechanisms and biological processes involved in carcinogenesis or drug resistance. We employed a titration-based paradigm (quantitative high-throughput screening or qHTS), where all compounds were tested at multiple concentrations for their effect on cell viability. Concentration-response curves (CRCs) were derived directly from the primary screen, and both potency and efficacy values were used to identify compounds with robust bioactivity profiles. We screened the NIH Chemical Genomics Center (NCGC) Pharmaceutical Collection (NPC) and Mechanism Interrogation Plate (MIPE) small molecule collections of approved and investigational compounds against these cell lines; and measured metabolically active cells after 48 hours of compound treatment as a proxy for cell viability. […] Assay Submitter: Nathalia J. Martinez, National Center for Advancing Translational Sciences, National Institutes of Health, Rockville, MD, USA; email: natalia.martinez@nih.gov Shen, M et al. Quantitative high-throughput phenotypic screening of pediatric cancer cell lines identifies multiple opportunities for drug repurposing. Oncotarget 2017 Dec 19;9(4):4758-4772. PMID 29435139.
# The cells were obtained from University of North Carolina (UNC), Pediatric Preclinical Testing Program (PPT), and Coriell Institute (CI). qHTS cell viability assay: Cells were assayed in growth media at a density of 500-1,000 cells/well. Five microliters of cells were dispensed into 1,536-well, white, solid-bottom, TC-treated plates (Greiner Bio One) using a multidrop dispenser and incubated at 37 degrees C, 5% CO2, under a humidified atmosphere for 5 hours. Twenty-three nanoliters of compounds and controls (neutral control DMSO or positive control bortezomib at final concentration of 2.3 µM) were subsequently transferred by Kalypsys pintool. For primary screens, the MIPE collection was tested at 11-point dilutions (final concentrations range from 0.78 nM to 46 µM) and the NPC collection at 8-point dilutions (final concentrations range from 0.59 nM to 46 µM). Compounds tested in follow-up screens were assayed at 11-point dilutions. Cells were incubated for 48 hours, followed by addition of 3 µL of CellTiter-Glo (Promega). After a 15 min incubation at room temperature, samples were analyzed for luminescence intensity using a ViewLux High-throughput CCD imager equipped with clear filters.
# Potency means the concentration at half of the fitted maximal effect.
row,Compound,Potency
1,COc1cccc(N(C)C(=S)Oc2ccc3c(c2)CCCC3)n1,inactive
2,NCCCC(O)(P(=O)(O)O)P(=O)(O)O,inactive
3,O=P(O)(O)C(O)(Cc1cccnc1)P(=O)(O)O,inactive
4,O=C(N[C@H](CO)[C@H](O)c1ccc([N+](=O)[O-])cc1)C(Cl)Cl,inactive
5,COc1cc2nc(N3CCCN(C)CC3)nc(NC3CCN(Cc4ccccc4)CC3)c2cc1OC,7.43 µM (active)
6,CCCN[C@H]1CCc2nc(N)sc2C1,inactive
7,CCCOc1ccc(C(=O)OCCN(CC)CC)cc1N,inactive
8,CCn1cc(C(=O)O)c(=O)c2cc(F)c(N3CCN(C)CC3)cc21,inactive
9,NC(=O)c1cccc(N)c1,inactive
10,O=C(O)c1cccnc1,inactive
11,CC[C@H](NC(C)C)[C@H](O)c1ccc(O)c2[nH]c(=O)ccc12,inactive
12,CN(C)CCc1c[nH]c2ccc(C[C@H]3COC(=O)N3)cc12,inactive
13,Cc1cc(NS(=O)(=O)c2ccc(N)cc2)no1,inactive
14,Cc1oc(=O)oc1CN1CCN(c2cc3c(cc2F)c(=O)c(C(=O)O)c2n3C(C)S2)CC1 (stereo not given),inactive
15,CCCCOc1ccc(CC(=O)NO)cc1,23.5 µM (active)
16,Nc1nc(=S)c2[nH]cnc2[nH]1,7.5 µM (active) and 4.69 µM (active)
17,COc1ncnc(NS(=O)(=O)c2ccc(N)cc2)c1OC,inactive
18,CS(=O)(=O)c1ccc([C@@H](O)[C@@H](CO)NC(=O)C(Cl)Cl)cc1,inactive
19,COc1ccc(-c2ccc3cc(C(=O)O)ccc3c2)cc1C12CC3CC(CC(C3)C1)C2,18.7 µM (active)
20,NNC(=O)c1ccncc1,inactive

row,Compound,Potency
1,COc1cc(NS(=O)(=O)c2ccc(N)cc2)nc(OC)n1,inactive
2,O=c1cc(O)c(Cl)c[nH]1,inactive
3,CCOC(=O)c1ccc(OC(=O)CCCCCN=C(N)N)cc1,inactive
4,CCc1c2c(nc3ccc(OC(=O)N4CCC(N5CCCCC5)CC4)cc13)-c1cc3c(c(=O)n1C2)COC(=O)[C@]3(O)CC,1.5 µM (active) and 1.32 µM (active)
5,CCN[C@H]1C[C@H](C)S(=O)(=O)c2sc(S(N)(=O)=O)cc21,inactive
6,Cc1cccc(Nc2ccncc2S(=O)(=O)NC(=O)NC(C)C)c1,inactive
7,COc1cc([C@@H]2c3cc4c(cc3[C@H](O)[C@H]3COC(=O)[C@H]23)OCO4)cc(OC)c1OC,33.5 nM (active) and 2.64 µM (active)
8,CN(CCOc1ccc(CC2SC(=O)NC2=O)cc1)c1ccccn1 (stereo not given),inactive
9,COc1c(N2CCNC(C)C2)c(F)cc2c(=O)c(C(=O)O)cn(C3CC3)c12 (stereo not given),inactive
10,CCN(C)C(=O)Oc1cccc([C@H](C)N(C)C)c1,inactive
11,CN(C)c1ccc(C(=C2C=CC(=[N+](C)C)C=C2)c2ccc(N(C)C)cc2)cc1,2.11 µM (active) and 418 nM (active)
12,CC(C)OC(=O)OCOP(=O)(CO[C@H](C)Cn1cnc2c(N)ncnc21)OCOC(=O)OC(C)C,inactive
13,CCn1cc(C(=O)O)c(=O)c2cc(F)c(N3CCNCC3)nc21,inactive
14,Cc1nnc(NS(=O)(=O)c2ccc(N)cc2)s1,inactive
15,Oc1c(Cl)cc(Cl)c2cccnc12,16.6 µM (active)
16,CC(C)NCC(O)c1ccc(NS(C)(=O)=O)cc1 (stereo not given),inactive
17,COc1cnc(NS(=O)(=O)c2ccc(N)cc2)nc1,inactive
18,C[C@@H]1C[C@H]2[C@@H]3CCC4=CC(=O)C=C[C@]4(C)[C@@]3(Cl)[C@@H](O)C[C@]2(C)[C@@]1(OC(=O)c1ccco1)C(=O)CCl,14.8 µM (active)
19,CC1CC2C3CCC4=CC(=O)C=C[C@]4(C)[C@@]3(F)[C@@H](O)C[C@]2(C)[C@@]1(O)C(=O)CO (stereo not given in full),inactive
20,CC(C(=O)O)c1ccc2c(c1)CC(=O)c1ccccc1S2 (stereo not given),inactive
